Molecules are shown by their SMILES. Active and inactive are the calls of the source. Rule for the calls: active = hit-call score of the fitted dose curve at least 0.9, where 1 is the maximum; inactive = score below 0.9.

The experiment is described as follows: BSK_SAg_Proliferation: Cell Proliferation Assessment in the BioMAP Diversity Plus: SAg Assay (AID 2283095). Conditions: primary human HUVEC with PBMC. The method, then: BSK_SAg is a cell-based, multiplexed-readout assay that uses umbilical vein endothelium and peripheral blood mononuclear cells, a human vascular primary cell co-culture, with measurements taken at 24 hours after chemical dosing in a 96-well plate.BSK_SAg_Proliferation is an assay component in the BSK_SAg assay. It measures protein content, a form of viability reporter, as detected with absorbance signals by Sulforhodamine staining technology. Data from the assay component BSK_SAg_Proliferation was analyzed into 1 assay endpoint. This assay endpoint, BSK_SAg_Proliferation, was analyzed with bidirectional fitting relative to DMSO as the negative control and baseline of activity. Using a type of viability reporter, measures of total protein for gain or loss-of-signal activity can be used to understand the viability at the cellular-level. Furthermore, this assay endpoint can be referred to as a secondary readout, because this assay has produced multiple assay endpoints where this one serves a viability function. To generalize the intended target to other relatable targets, this assay endpoint is annotated to the cell cycle intended target family, where the subfamily is proliferation.
The levels of cell surface (or secreted, indicated by the prefix "s") biomarker endpoints were measured by ELISA. Overt cytotoxicity to cells in confluent adherent cultures (all systems other than the BT system) was assessed by measuring total protein levels using sulforhodamine B (SRB) staining in parallel cultures at the time of biomarker measurements, indicated as SRB endpoints. For proliferation assays for adherent cell types, individual cell types are cultured at sub-confluence and relative cell numbers quantified by SRB staining at time points optimized for each system (48 h: 3C and CASM3C systems; 72 h: BT and HDF3CGF systems; 96 h: SAg system). SRB was performed by staining cells with 0.1% SRB after fixation with 10% TCA and reading wells at 560 nm.Viability and proliferation of PBMC (T cells) was quantified by Alamar Blue reduction for the SAg and BT systems. For PBMC viability (referred to as PBMC Cytotoxicity within the assay endpoint names), cells were plated (75,000/well in a 96-well plate) and then chemical samples added for 1 h before addition of activators, SEB and TSST-1 (20 ng/mL final concentration each). Cells were incubated for 90 h. Then, Alamar Blue (20 uL/well) (Invitrogen, Cat DAL1100) was added for 6 h, and the plates were read with a fluorescence microplate reader at 546/580 nm (excitation/emission). For PBMC proliferation, cells were plated and activated as above but incubated for only 16 h prior to addition of Alamar Blue. Plates were read after 6 h.
Usually AC50 stands for the midpoint of the concentration-response curve, whichever way the signal moves. Consider `CN(C)c1ccc(C(=C2C=CC(=[N+](C)C)C=C2)c2ccc(N(C)C)cc2)cc1`, for which the AC50 is 0.693 µM (active).

As for `CCCCCCCCOc1ccc(C(=O)c2ccccc2)c(O)c1`, the AC50 is 15 µM (active).

For the molecule `O=C(O)c1ccccc1C(=O)OCc1ccccc1`, the outcome was inactive.

`CCCCCc1ccc(N)cc1`: the result was inactive.

For `CC[C@H](NC(=O)c1cc(F)ccc1NS(=O)(=O)c1cccc2cccnc12)c1ccccc1`, the AC50 was 22.5 µM (active).

For the molecule `CC(C)(O)c1ccc(CNC(=O)c2cccnc2Oc2ccc3nonc3c2)cc1`, the result was inactive.

For the molecule `CCCCOC(=O)CC(CC(=O)OCCCC)(OC(C)=O)C(=O)OCCCC`, the result was inactive.

For `CC(C)(C)c1csc(-c2cc3cc(OCc4ccccc4CC(=O)O)ccc3o2)n1`, the AC50 is 20.1 µM (active).

Take `CCOC(=O)O[C@H](C)OC(=O)c1ccc2c(c1)cc(C(=O)NC1CCN(C(C)C)CC1)n2Cc1cc(-c2ccc(Cl)s2)on1`: the AC50 was 2.37 µM (active).

For `OC12N=C(c3ccccc3)SC1Cc1cc(Cl)ccc12` (stereo not given), the AC50 was 25.4 µM (active).

On to `CN(C[C@@H](CC[N+]12CCC(C3CCCCC3)(CC1)CC2)c1ccc(Cl)c(Cl)c1)C(=O)c1cc(C(F)(F)F)cc(C(F)(F)F)c1`, for which the AC50 is 5.2 µM (active).

Turning to `O=c1[nH]sc2ccccc12`, the AC50 was 0.77 µM (active).

Take `O=C(O)Cc1cc(I)c(Oc2ccc(O)c(I)c2)c(I)c1`: the AC50 was 11.8 µM (active).

For the molecule `CO[C@H]1/C=C/O[C@@]2(C)Oc3c(C)c(O)c4c(O)c(c(/C=N/N5CCN(C)CC5)c(O)c4c3C2=O)NC(=O)/C(C)=C\C=C\[C@H](C)[C@H](O)[C@@H](C)[C@@H](O)[C@@H](C)[C@H](OC(C)=O)[C@@H]1C`, the AC50 was 17.6 µM (active).

With `NC(=O)c1nc(-c2cccc(-c3cc(F)ccc3OCC(F)(F)C(F)(F)F)c2)n[nH]1`, the AC50 was 26.2 µM (active).

As to `CCCCCCCCOC(=O)c1cc(O)c(O)c(O)c1`, the concentration at half-maximal activity (AC50) was 5.52 µM (active).

Regarding `CC(O)CC(C)(C)O` (stereo not given), the result was inactive.

Turning to `CCCCCCCCCCCO`, the AC50 was 33.6 µM (active).

Take `O=C1CCC(C2CCCCC2)CC1`: the result was inactive.

Take `CCCOC(=O)c1cc(O)c(O)c(O)c1`: the AC50 was 17 µM (active).

On to `CCCCOC(=O)c1ccc(O)cc1`, for which the result was inactive.

In the case of `Cc1cc2c(cc1C(F)(F)F)N(C(=O)Nc1ccc(Oc3cccnc3C)nc1)CC2`, the outcome was inactive.

Take `CCN(Cc1cccc(S(=O)(=O)O)c1)c1ccc(C(=C2C=CC(=[N+](CC)Cc3cccc(S(=O)(=O)O)c3)C=C2)c2ccccc2S(=O)(=O)[O-])cc1`: the AC50 was 9.61 µM (active).

For the molecule `CN(C)C(=O)C1(N2CCCCC2)CCN(CC[C@@]2(c3ccc(Cl)c(Cl)c3)CN(C(=O)c3ccccc3)CCO2)CC1`, the AC50 is 5.91 µM (active).

Turning to `NCc1cccc(C2CCN(C(=O)c3ccc(C#Cc4ccccc4F)o3)CC2)c1`, the AC50 is 7.97 µM (active).

For `CN1C(=O)N(c2ccccc2Br)Cc2cnc(Nc3ccc4c(c3)OCC(CO)O4)nc21` (stereo not given), the AC50 was 1.52 µM (active).

`C[C@]12CC[C@@H]3c4ccc(O)cc4CC[C@H]3[C@@H]1CC[C@H]2O`: the AC50 was 12.4 µM (active).

On to `Cc1ncc(CO)c(CO)c1O`, for which the result was inactive.

Regarding `O=c1ccc2ccccc2o1`, the result was inactive.

As for `COCC(C)OCC(C)OCC(C)O` (stereo not given), the result was inactive.

Take `CCCCCCCCCCCCO`: the AC50 is 30.1 µM (active).

For the molecule `CC(=O)N1CCN(c2ccc(OC[C@H]3CO[C@](Cn4ccnc4)(c4ccc(Cl)cc4Cl)O3)cc2)CC1`, the AC50 was 22.8 µM (active).

Consider `OCCO`, for which the result was inactive.

As to `Cc1cn([C@H]2C[C@H](N=[N+]=[N-])[C@@H](CO)O2)c(=O)[nH]c1=O`, the result was inactive.

Regarding `COc1cc(C(=O)NC2CCN(C)CC2)ccc1Nc1ncc2c(n1)N(C1CCCC1)CC(F)(F)C(=O)N2C`, the AC50 is 5.59 µM (active).

On to `CC(C)(C)c1cc(/C=C2\SC(N)=NC2=O)cc(C(C)(C)C)c1O`, for which the AC50 was 7.44 µM (active).

As to `c1ccc2n[nH]nc2c1`, the outcome was inactive.

For `O=C(OCCCCCCOC(=O)c1ccccc1)c1ccccc1`, the result was inactive.

Take `CC1=CC(=O)/C(=C(/C)O)C(=O)O1`: the result was inactive.

For `O=c1c(-c2ccc(O)cc2)coc2cc(O)cc(O)c12`, the AC50 is 15.6 µM (active).

For the origin of these results see PubChem BioAssay (EPA / NIEHS).
